From PubChem
A selection: hits, their analogues and other compounds. The true share with any hit is near 12%.
Sfp inh = inhibitors of Bacillus subtilis Sfp phosphopantetheinyl transferase; Q9F4F7; actives 3.5% (n = 310,000); Potency, µM, inactives show largest response in the series, negative = inhibition, usual class: inhibitors; Biochemical Sfp PPTase activity, qHTS;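 also: the enzyme is Sfp with the accession as filed and its product quenches rhodamine fluorescence; 0% = enzyme reaction without inhibitor and -100% = no enzyme wells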
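Compounds were incubated with enzyme (final 15 nM) for 15 min at room temperature before substrate addition started the reaction. Fluorescence at 525 nm excitation, 598 nm emission was recorded immediately and after 30 minutes.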
HP1b chromo inh = blocks HP1-beta chromodomain binding to methylated histone tails. P83916. actives 0.56% (n = 390,000). AlphaScreen HP1-beta / biotin-H3K9me3 peptide binding. Potency, µM (series often up to 114 µM), for the others: at the top dose activity change, negative = inhibition, hits mostly inhibitors; also: nearly all actives have a fitted effect of over 70% in size
Target sequence (P83916 whole entry, looked up): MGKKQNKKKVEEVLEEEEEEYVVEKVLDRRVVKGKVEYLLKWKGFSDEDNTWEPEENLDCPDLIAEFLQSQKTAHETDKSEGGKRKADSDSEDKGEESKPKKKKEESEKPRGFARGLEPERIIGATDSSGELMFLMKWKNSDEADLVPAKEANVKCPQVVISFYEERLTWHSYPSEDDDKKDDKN
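Compound inhibition of the preformed complex between 50 nM HP1-beta and 50 nM biotinylated H3K9me3 peptide was read by AlphaScreen. Buffer was PBS pH 7.4 with 0.01% Tween-20. Incubations ran 30 min at room temperature, with 10 ug/mL donor/acceptor beads.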
BAZ2B block = BAZ2B (human) inhibition; Q9UIF8; AlphaScreen BAZ2B-H3K14Ac peptide displacement; Potency, µM (top dose mostly 114 µM), for the others: at the top dose activity change, negative = inhibition, most hits filed as inhibitors; actives 4.4% (n = 360,000); also: % is scaled to controls: 0 for no effect and ±100 for the full control effect; nearly all actives have a fitted effect of over 60% in size
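AlphaScreen luminescence quantifies BAZ2B engagement of H3K14Ac peptide; the protein and biotinylated peptide are both at 50 nM final, buffer PBS pH 7.4 with 0.01% Tween-20, all steps at room temperature.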
JMJD2A Tudor = JMJD2A Tudor domain (human) inhibition. actives 4.4% (n = 390,000). Potency, µM (top dose mostly 114 µM), inactives show at the highest dose activity change, negative = inhibition, hits mostly inhibitors. AID 504339. O75164. AlphaScreen JMJD2A-Tudor / H3K4me3 peptide binding; also: % is scaled to controls: 0 for no effect and ±100 for the full control effect; nearly all actives have a fitted effect of over 50% in size
G9a inh = blocks human histone lysine methyltransferase G9a; G9a H3K9 monomethylation, AlphaScreen, 2 h; AID 504332; actives 8.8% (n = 350,000); Q96KQ7; Potency, µM (doses to about 102 µM), for the others: at the highest dose activity, negative = inhibition, hits mostly inhibitors; also: % is scaled to controls: 0 for no effect and ±100 for the full control effect; nearly all actives have a fitted effect of over 75% in size
Target sequence (Q96KQ7 913-1193 limits assumed): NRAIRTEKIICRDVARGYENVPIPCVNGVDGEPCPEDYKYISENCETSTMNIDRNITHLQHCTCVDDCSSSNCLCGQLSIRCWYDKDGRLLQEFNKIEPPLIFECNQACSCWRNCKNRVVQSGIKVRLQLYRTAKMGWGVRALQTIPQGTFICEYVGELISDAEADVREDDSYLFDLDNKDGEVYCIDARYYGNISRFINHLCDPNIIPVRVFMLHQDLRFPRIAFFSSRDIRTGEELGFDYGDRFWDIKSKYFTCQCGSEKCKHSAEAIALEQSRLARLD
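Compounds were preincubated with 20 nM G9a for 15 min, after which biotinylated H3K9 peptide (500 nM) and SAM (20 uM) started a 2 h room-temperature reaction. Monomethylated product was quantified by antibody-based AlphaScreen chemiluminescence.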
L3MBTL1 inh = blocks human L3MBTL1 | Q9Y468 | AlphaScreen L3MBTL1–H3K9me1 peptide binding | Potency, µM (titrated, usually from 57.1 µM), for the others: at the highest dose activity, negative = inhibition, most hits filed as inhibitors | actives 0.66% (n = 230,000); also: % is scaled to controls: 0 for no effect and ±100 for the full control effect; nearly all actives have a fitted effect of over 60% in size
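L3MBTL1 (50 nM) pre-complexed 30 min with biotinylated H3(1-15)K9me1 peptide (75 nM), then compounds added for 30 min at room temperature; AlphaScreen streptavidin donor/nickel chelate acceptor beads (10 ug/mL final) read after 30 min dark incubation.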
The depositor's hits bear a star; ? = inconclusive; · = no result shown; ! = repeats disagree; [ ] = dose if it differs, or a comment. Calls follow the shape of the dose curve; as a rule, active = well fitted curve in the direction sought with a large enough effect; inconclusive = small, poorly fitted or top-dose-only effect, or another doubt; inactive = no such curve, though single readings can be large; an effect the other way counts as inactive or inconclusive. Potency is read from the fitted curve at half-maximal effect.

SMILES	Sfp inh	HP1b chromo inh	BAZ2B block	JMJD2A Tudor	G9a inh	L3MBTL1 inh
COc1ccc(-n2c(CN3CCC(C)CC3)nc3ccc([N+](=O)[O-])cc3c2=O)c(OC)c1	25µM*	12%	?	-24%	?	·
CC[C@H](C)[C@H](NC(=O)[C@H](CC(=O)O)NC(=O)[C@H](CC(C)C)NC(=O)[C@H](Cc1cnc[nH]1)NC(=O)[C@H](C)NC(=O)[C@H](Cc1ccccc1)NC(=O)[C@H](Cc1ccc(O)cc1)NC(=O)[C@@H](NC(=O)[C@H](C)NC(=O)[C@H](CCC(=O)O)NC(=O)[C@H](CCC(=O)O)NC(=O)[C@H](CC(=O)O)NC(=O)CCC(=O)O)C(C)C)C(=O)N[C@H](C(=O)N[C@@H](Cc1c[nH]c2ccccc12)C(=O)O)[C@@H](C)CC	0%	·	·	·	·	·
O=C(C1CCOCC1)N1CCCC(N2CCN(c3cccc(C(F)(F)F)c3)CC2)C1 (stereo unspecified)	5%	43%	-8%	-2%	83%	·
CS/C(N)=N/N=C/c1cc(C)ccc1O	-13%	5%	-11%	5%[11.4 µM]	·	0%
CC1=CC(c2ccccc2)n2nc(NC(=O)CCC(=O)O)nc2N1 (stereo unspecified)	-26%	-14%	?	?	?	-9%
Cc1ccc2nc3sc(C(=O)Nc4c(C)[nH]c(=O)[nH]c4=O)c(N)c3cc2c1	-17%	22%	-30%	-19%	10µM*	4%
CC(C)(C)OC(=O)NCC12C=CC(O1)C1C(=O)N(Cc3ccccc3)C(=O)C12 (stereo unspecified)	71µM*	35%	0%	-8%	10µM*	0%
C=CCOc1c(Br)cc(CNc2nccs2)cc1OC	-9%	1%	?	?	11µM*	-6%
COC(=O)c1cc(C)nc2c1c(=O)nc(SCc1cccc(C)c1)n2C1CC1	·	17%[57 µM]	1%	-17%	0%[59 µM]	·
CN(Cc1ccccc1)C(=O)COC(=O)c1cc(=O)c2ccccc2o1	·	30%	·	-4%	·	3%
COC(=O)c1sccc1S(=O)(=O)Nc1ccc(N2CCCCC2)cc1	-9%	?	35µM*	?	·	·
c1ccc(-c2cn(C[C@H]3CC[C@@H]([C@@H]4CC[C@H](Cn5cc(-c6ccccc6)nn5)O4)O3)nn2)cc1	19%	70%	-3%	-20%	17%	4%
CO/N=C/C(=N\Nc1ccc(OC)cc1)C(=O)c1ccc(OC)cc1	?	-26%	?	?	35µM*	·
O=C(c1cc(-c2cccc(O)c2)on1)N1CCCCC1	-9%	26%	11%	-7%	8%[59 µM]	4%
COc1cccc(C2NC(=O)c3sc(=S)n(-c4ccccc4)c3N2)c1 (stereo unspecified)	-17%	28%	-31%	-26%	40µM*	·
COc1cccc(NC(=O)CCNC(=O)N2CC(=O)Nc3ccccc32)c1	-4%	19%	-1%	-6%	-11%[0.501 µM]	·
CCN1CCN(C(=S)c2ccc(SC)cc2)CC1	28µM*	?	3%	-17%	40µM*	·
CCOC(=O)CCCNC(=O)c1cncc(O)c1	17%	32%	?	-17%	56µM*	·
COc1ccc(N2CCN(C(=O)CC34CC5CC(CC(C5)C3)C4)CC2)c([N+](=O)[O-])c1	?	?	35µM*	28µM*	?	?
CCOC(=O)C1=C(C)N=c2s/c(=C\c3cc(OC)c(OC)c(OC)c3)c(=O)n2C1/C=C/c1ccccc1 (stereo unspecified)	5%	9%	4%	-23%[57.1 µM]	18%	7%
CC1(C)CC(=O)C(C=NCCN2CCN(C(=O)CC3CCCC3)CC2)=C(O)C1	12%	44%	7%	-9%	-4%[59 µM]	8%
CCOC(=O)c1sc(NC(=O)CCCCl)nc1C	-26%	29%	6%	4%	50µM*	5%
CC(=O)Nc1ccc(N(CC(O)Cn2c3ccccc3c3ccccc32)S(=O)(=O)c2ccc(C)cc2)cc1 (stereo unspecified)	22%	5%	-26%	-26%	10µM*	-16%
O=C(/C=C/c1cccc([N+](=O)[O-])c1)Nc1cc(C(=O)O)cc(C(=O)O)c1	10%	?	?	18µM*	?	·
COc1ccc(N(Cc2ccccc2)S(=O)(=O)c2ccc(C)cc2)cc1	23%	49%	3%	-17%[11.4 µM]	38%	16%
SMILES	Sfp inh	HP1b chromo inh	BAZ2B block	JMJD2A Tudor	G9a inh	L3MBTL1 inh
O=C1Cc2cc(S(=O)(=O)N3CCN(c4ccc(C(F)(F)F)cc4)CC3)ccc2N1	·	·	·	-30%[229 µM]	·	·
COc1cc(OC)c(/C=N/N2CCN(c3ccccc3OC)CC2)c(OC)c1	6%	-2%	?	?	-13%	-14%
CCn1c(-c2csc(-c3ccccc3)n2)n[nH]c1=S	-1%	60%	-32%	-28%	1.4µM*	·
Cc1ccc(C)c(OCCN2CCOCC2)c1	7%	37%	-16%	10%	?	·
C[n+]1ccccc1/C=C/c1ccc(F)c(F)c1	4%	17%	?	-1%	17%[0.501 µM]	0%[2.29 µM]
CCCCn1c(N)c(N(CCOC)C(=O)COC(=O)CCOc2ccccc2C)c(=O)[nH]c1=O	·	22%	-18%	6%	-26%	12%
COc1ccc(CCNc2oc(COc3ccccc3Cl)nc2C#N)cc1OC	5%	-9%	?	?	?	20%
COc1ccccc1Cc1nc2ccccc2nc1SCC(=O)Nc1ccc2c(c1)OCO2	·	23%[57 µM]	2%	3%	2%[59 µM]	·
Cn1ccnc1Sc1nc2ccccc2nc1NS(=O)(=O)c1ccccc1	50µM*	27%	?	-20%	-28%[59 µM]	-1%
COCCNc1ccc(S(=O)(=O)N2CCCC2)cn1	?	21%	-4%	-4%	?	13%
COc1cc(OC)cc(C(=O)NCc2n[nH]c(=S)n2-c2ccccc2OC)c1	?	22%	4%	10µM*	1µM*	-5%
Cc1[nH]n2c(=O)cc(-c3ccc(Cl)cc3)nc2c1-c1ccccc1	·	-4%	32µM*	?	4%[59 µM]	·
CC(C)c1ccc(/C=N/NC(=O)C(=O)NCCCN2CCOCC2)cc1	0%	38%	1%	-12%	8%[59 µM]	2%
COc1ccc(N2CCN(CCNC(=O)Nc3ccc(Cl)cc3)CC2)cc1	-2%	-2%	-1%	-7%	8.9µM*	·
O=C(Nc1nc(-c2ccccn2)cs1)c1ncc(Cl)c(Cl)c1Cl	-9%	29%	-6%	-25%	·	-9%
O=C(O)CCCCCN1C(=O)C(O)=C(C(=O)/C=C/c2ccccc2)C1c1ccc2c(c1)OCO2 (stereo unspecified)	21%	19%	?	22µM*	50µM*	-11%
NC(=O)C1CCN(C(=O)Cn2c(-c3cccs3)cc3ccccc32)CC1	·	13%	-2%	-1%	12%[59 µM]	·
Clc1ccc(N2CCN(Cc3ccco3)CC2)cc1	-10%	?	50µM*	1.8µM*	5µM*	-1%
c1cc(C2CCN(Cc3nc(-c4ccc5c(c4)OCO5)no3)CC2)ccn1	-7%	10%	56µM*	79µM*	3.5µM*	-15%
O=C(O)c1ccccc1/C=N/N1CCN(C2c3ccccc3-c3ccccc32)CC1	8%	5%	-37%	-29%	40µM*	-17%
CC12CC3CC(C)(C1)CC(C(=O)N1CCN(C(=O)C4CCCO4)CC1)(C3)C2 (stereo unspecified)	14%	12%	-14%	-18%	21%	·
Cc1cc(C(F)F)n2nc(C(=O)Nc3ccc(F)c(Cl)c3)nc2n1	·	-6%	1%	-6%	-41%[59 µM]	·
CC1CCN(CC(=O)Nc2ccc(Br)cc2[N+](=O)[O-])CC1	14%	?	?	?	?	-23%[11.4 µM]
N#C/C(=C\Nc1ccc2cn[nH]c2c1)c1nc(-c2ccccc2)cs1	56µM*	33%	·	-11%	71µM*	·
